# From PubChem BioAssay
# LGR2 antag: blocks bursicon-induced cAMP signaling via Drosophila LGR2; HEK293 LGR2, CRE-luciferase, bursicon-stimulated, 4 h; AID 720647; inhibition, % at 9.99 µM; 380,000 compounds, 0.35% hits;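 active = drop in luminescence signal, shown as inhibition above about 50% in the replicate tests, limit read from the data, passing the limit was not always enough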;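 also: agonist challenge used bursicon conditioned medium at about half maximal strength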
# SENP7 block: SENP7 protease inhibition | Q9BQF6 | recombinant SENP7, Z-RLRGG-aminoluciferin luminescence, 40 min | inhibition, % at 5 µM | 330,000 compounds, 1.5% hits | AID 434973;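 active = inhibition above about 50% at the single test dose, limit read from the data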;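 also: plate controls were DMSO with enzyme for no effect and no enzyme buffer wells for full effect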
# SENP6 block: SENP6 protease inhibition. inhibition, % at 10 µM. Recombinant SENP6 catalytic domain, aminoluciferin luminescence. Q9GZR1. AID 2599. 330,000 compounds, 1.8% hits;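 active = inhibition above about 50% at the single tested dose, limit read from the data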;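 also: plate controls were DMSO wells with enzyme for no effect and DMSO wells lacking enzyme for full effect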
# Target sequence (Q9GZR1 628-1112 limits assumed): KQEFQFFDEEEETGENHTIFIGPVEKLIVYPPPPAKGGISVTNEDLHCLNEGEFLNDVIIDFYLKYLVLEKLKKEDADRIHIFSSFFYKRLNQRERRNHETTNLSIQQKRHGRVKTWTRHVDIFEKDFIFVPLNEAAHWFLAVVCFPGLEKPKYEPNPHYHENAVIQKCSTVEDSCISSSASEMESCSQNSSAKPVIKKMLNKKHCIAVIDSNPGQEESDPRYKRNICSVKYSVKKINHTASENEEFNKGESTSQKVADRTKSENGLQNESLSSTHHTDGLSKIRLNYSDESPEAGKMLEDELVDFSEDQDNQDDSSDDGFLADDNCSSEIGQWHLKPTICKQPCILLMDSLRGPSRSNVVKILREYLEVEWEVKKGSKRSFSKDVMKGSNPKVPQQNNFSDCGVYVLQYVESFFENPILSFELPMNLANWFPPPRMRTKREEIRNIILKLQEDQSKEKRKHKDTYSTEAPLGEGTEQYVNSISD
# SENP8 block-1: SENP8 (human) protease inhibition; Q96LD8; recombinant SENP8, Nedd8 substrate fluorescence; inhibition, % at 20 µM; 360,000 compounds, 0.64% hits; AID 602440; in the data active = inhibition mostly above about 40%, no sharp cut-off; inactive = mostly below about 27%
# SENP8 block-2: SENP8 protease inhibition. Q96LD8. purified SENP8, Z-RLRGG-aminoluciferin cleavage, luminescence. inhibition, % at 10 µM. 330,000 compounds, 1.2% hits. AID 2540; in the data active = inhibition above about 50%
# HSP90 inh: inhibitors of HSP90 luciferase refolding in rabbit reticulocyte lysate | luciferase refolding luminescence, 3 h | inhibition, % at 5.6 µM | 290,000 compounds, 0.91% hits;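 active = inhibition above the screen-wide mean plus 3 SD, computed separately per campaign, cut at about 16% in these data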;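 also: 0% = DMSO wells and 100% = 60 µM geldanamycin wells; inhibitors lower the luminescence because luciferase stays unfolded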
# SENP8 confirm: confirmation of human SENP8 protease inhibitors | shares compounds with SENP7 block | Recombinant SENP8, Z-RLRGG-aminoluciferin luminescence, 60 min | inhibition, % at 12.5 µM | 6,200 compounds, 40% hits | AID 488912;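 active = mean inhibition across replicates above about 50%, limit read from the data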
# SENP6 confirm: human SENP6 inhibition, confirmed | shares compounds with SENP7 block | recombinant SENP6, Z-RLRGG-aminoluciferin luminescence | inhibition, % at 12.5 µM | 6,200 compounds, 58% hits
# SENP7 confirm: human SENP7 inhibition, confirmed. shares compounds with SENP7 block. recombinant SENP7, Z-RLRGG-aminoluciferin luminescence, 40 min. inhibition, % at 12.5 µM. 6,200 compounds, 69% hits. AID 488917
# Casp3 SENP sel: caspase-3 inhibition (SENP selectivity assay); shares compounds with SENP7 block; purified caspase-3, Z-DEVD-aminoluciferin luminescence, 60 min; inhibition, % at 12.5 µM; 6,200 compounds, 60% hits;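 active = mean inhibition above about 50%, limit read from the data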;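 also: plate controls were enzyme with DMSO for no effect and wells without caspase-3 for full effect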
# Target sequence (P42574 28-227 limits assumed): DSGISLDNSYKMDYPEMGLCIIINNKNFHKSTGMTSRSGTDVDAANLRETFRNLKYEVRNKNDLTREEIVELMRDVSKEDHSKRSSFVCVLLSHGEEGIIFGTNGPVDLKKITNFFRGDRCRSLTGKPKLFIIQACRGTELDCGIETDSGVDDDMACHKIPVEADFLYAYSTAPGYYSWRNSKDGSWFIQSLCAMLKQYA
# SENP luc ctr: luminescence interference (SENP counter-screen); shares compounds with SENP7 block; Pre-incubated SENP8/Z-RLRGG-aminoluciferin, luciferase luminescence interference; inhibition, % at 12.5 µM; 6,200 compounds, 39% hits;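 active = mean inhibition above about 50% when retested at one dose, limit read from the data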;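 also: plate controls were DMSO wells with completed reaction for no effect and substrate without enzyme for full effect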
# The depositor's hits bear a star; i = inactive; x = no result given. Compounds with a hit are over-represented: about 2.3% of the library has one in this group of screens.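 The calls were made as follows, unless noted: active = mean inhibition above about 50% in the one-dose retest (limit read from the data); inactive = the rest.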
SMILES,LGR2 antag,SENP7 block,SENP6 block,SENP8 block-1,SENP8 block-2,HSP90 inh,SENP8 confirm,SENP6 confirm,SENP7 confirm,Casp3 SENP sel,SENP luc ctr
CCCc1cc(=O)oc2cc(OCc3nn[nH]n3)ccc12,x,-1,-6,-132,-1,3,x,x,x,x,x
O=C(/C=C/Nc1ccc(F)cc1)c1ccco1,x,69*,83*,-336,74*,-2,84*,82*,96*,89*,79*
O=C(C[C@H]1CC[C@H](NC(=O)CCN2CCCCC2)[C@H](CO)O1)Nc1nccs1,12,x,x,x,x,x,x,x,x,x,x
O=C(Oc1ccc(/C=N/O)cc1)c1ccccc1Cl,-91,71*,86*,-6,63*,-5,81*,77*,94*,77*,75*
NC1=Nc2cccc3cccc1c23,8,2,66*,-351,11,3,1,23,9,3,2
c1ccc2sc(NN=C3CCCCCC3)nc2c1,55*,83*,91*,-16,81*,12,89*,94*,101*,87*,54*
CCCCSc1nc2c(cnn2-c2ccccc2)c(=O)n1N,-114,68*,82*,16,44,-1,69*,67*,88*,63*,48
CN(C)S(=O)(=O)c1ccc(C(=O)NCCN2C(=O)S/C(=C\c3cccnc3)C2=O)cc1,-8,-3,7,10,-4,-3,x,x,x,x,x
CN(C)CC(=O)Nc1ccc2c(c1)[C@H]1C[C@@H](CC(=O)N3CCN(C)CC3)O[C@@H](CO)[C@H]1O2,2,x,x,x,x,x,x,x,x,x,x
O=C(C[C@H]1CC[C@H](NC(=O)c2ccncc2)[C@@H](CO)O1)Nc1ccc(-c2ccccc2)cc1,4,x,x,x,x,x,x,x,x,x,x
O=C(c1cnn(-c2ccccc2)c1)c1ccc2ccccc2c1O,x,86*,7,14,41,1,12,16,0,27,1
CCCn1c(=O)c(C(=O)NCc2ccccc2OC)c(O)c2ccccc21,21,9,88*,-22,6,0,9,5,3,0,4
O=C1N=c2ccccc2=C1c1sc(NS(=O)(=O)Cc2ccccc2)nc1O,-4,69*,88*,33,40,-7,78*,73*,92*,39,38
CCOC(=O)c1cc(-c2cc3ccccc3o2)n[nH]1,x,54*,72*,-8,33,-1,63*,61*,81*,48,33
NC(=O)c1ccc(NC(=O)c2ccc3c(c2)OCO3)cc1,-31,46,9,12,0,-2,x,x,x,x,x
Cc1ccc(CN2CCN(Cc3cnn(-c4ccc(Cl)cc4)c3)CC2CCO)o1 (stereo not drawn),13,-2,-12,4,-11,4,x,x,x,x,x
Cc1ccc(S(=O)(=O)c2c(N)n(CCCN(C)C)c3nc4ccccc4nc23)cc1,x,-7,-1,-389,-3,0,x,x,x,x,x
O=C(C[C@H]1CC[C@H](NC(=O)Nc2cc(F)ccc2F)[C@@H](CO)O1)NCCCN1CCOCC1,-20,x,x,x,x,x,x,x,x,x,x
CC(C)(C)NC(=O)NC(=O)Cn1ccsc1=N,1,3,-15,10,-3,1,x,x,x,x,x
CO[C@@H]1CN(C)C(=O)c2cc(NC(=O)c3cc(C)on3)ccc2OC[C@@H](C)N(CC2CC2)C[C@H]1C,10,x,x,x,x,x,x,x,x,x,x
O=C(Nc1ccccc1)c1ccc(COc2ccccc2)cc1,-18,64*,44,3,-9,-1,-26,-12,-4,-1,-5
Cc1nn(C(C)C(=O)Nc2ccc(Cl)cn2)c(C)c1[N+](=O)[O-] (stereo not drawn),12,80*,-31,5,-5,0,-5,2,-2,-2,-1
CCC(=O)Nc1ccc2c(c1)C(=O)N(C)C[C@H](OC)[C@H](C)CN(Cc1cncnc1)[C@H](C)CO2,-2,x,x,x,x,x,x,x,x,x,x
Cc1ccc(C(=O)N/C(=C\c2ccc(-c3ccccc3[N+](=O)[O-])o2)C(=O)NCCCN(C)C)cc1,-6,15,50*,-6,26,1,13,35,13,2,0
N#Cc1c(C(F)(F)F)cc(=O)n2c1[nH]c1ccccc12,6,2,83*,-288,71*,-2,3,75*,91*,79*,76*
SMILES,LGR2 antag,SENP7 block,SENP6 block,SENP8 block-1,SENP8 block-2,HSP90 inh,SENP8 confirm,SENP6 confirm,SENP7 confirm,Casp3 SENP sel,SENP luc ctr
O=C(O)c1c(NC(=O)c2cccc3ccccc23)sc2c1CCC2,x,0,35,10,18,-4,x,x,x,x,x
N#C/C(=C\c1ccc(Sc2ccccc2)o1)c1nc2ccccc2[nH]1,-68,94*,46,-96,23,-8,62*,48,99*,78*,67*
Cc1ccc(C(=O)N/N=C/c2ccc(-c3cccc(Cl)c3)o2)cn1,4,-6,-17,-436,-1,1,x,x,x,x,x
COc1cc(OC)cc(C(=O)Nc2ccc3nc4n(c(=O)c3c2)CCCCC4)c1,-98,83*,81*,3,80*,-4,87*,86*,98*,88*,55*
Cc1ccccc1-c1cnc2c(c1)C(=O)N([C@@H](C)CO)C[C@H](C)[C@H](CN(C)Cc1cncnc1)O2,25,x,x,x,x,x,x,x,x,x,x
O=C(C[C@@H]1CC[C@@H](NC(=O)Nc2ccccc2F)[C@H](CO)O1)NCc1ccc(-c2ccccc2)cc1,5,x,x,x,x,x,x,x,x,x,x
Cc1cccc(C)c1OCc1cc(C(=O)N2CCN(c3ccccn3)CC2)no1,-4,2,13,12,-3,1,x,x,x,x,x
C#CCN1C(=O)S/C(=C\c2ccc(-c3ccc(Cl)c(C(=O)O)c3)o2)C1=O,-71,21,70*,-167,49,23*,74*,74*,82*,32,40
Cc1ccc(C(NC(N)=O)c2ccccc2C)cc1 (stereo not drawn),-15,-4,-20,2,0,1,x,x,x,x,x
Clc1ccc(-n2nnc(-c3cccnc3)n2)cc1Cl,-107,51*,62*,17,19,-5,6,12,31,51*,8
O=C(Nc1ccc(Cl)c(Cl)c1)c1ccc2c(c1)OCO2,-44,72*,80*,17,77*,4,19,77*,96*,65*,9
CN1c2ccc(-c3ccccc3)cc2[C@@H]2[C@@H](CCN2C(=O)c2ccccn2)[C@H]1CO,-6,x,x,x,x,x,x,x,x,x,x
